# Data published in PubChem BioAssay (NCATS).
# Values joined by “and” are separate entries in the source; they are usually repeats but may differ in a detail not shown here. Equal entries are not always repeated. Results filed as inconclusive are left out. Active and inactive are the calls of the source. Calls follow the shape of the dose curve; as a rule, active = well fitted inhibition curve with a large enough effect; inconclusive = small, poorly fitted or top-dose-only effect; inactive = no such curve, though single readings can be large or run the other way.
# Test: Primary qHTS for inhibitors of nuclear receptor binding SET domain protein 2 (NSD2) in an RCH-ACV wild type WT cells (2C) (AID 1645877); also: nearly all actives have a fitted effect of over 70% in size
# Details: RCH-ACV (leukaemia line) NSD2 WT (2C) viability, CellTiter-Glo, 72 h; series mostly up to 44.9 µM
# Text: Assay Provider: Jonathan D. Licht, MD
# University of Florida College of Medicine, Gainesville, FL
# Mutations in epigenetic regulators are common in relapsed pediatric acute lymphoblastic leukemia (ALL). Here, we uncovered the mechanism underlying the relapse of ALL driven by an activating mutation of the NSD2 histone methyltransferase (p.E1099K). […] Correction of this mutation restored glucocorticoid sensitivity. The transcriptional response to glucocorticoids was blocked in NSD2 mutant cells due to depressed glucocorticoid receptor (GR) levels and the failure of glucocorticoids to autoactivate GR expression. […] Pre-treatment of NSD2 p.E1099K cell lines and PDX samples with PRC2 inhibitors reversed glucocorticoid resistance in vitro and in vivo.
# High-throughput drug screening of isogenic RCH-ACV cell lines was performed at the National Center for Advancing Translational Science (NCATS), National Institutes of Health as previously described (1). Briefly, isogenic RCH-ACV NSD2 p.E1099K mutant (9B) and WT cells (2C) were plated at 500 cells/well in a 1536-well plate with a 72-hour incubation with compounds prior to addition of CellTiter-Glo to assess cell viability. NCATS libraries screened include: NPC, MIPE 5.0, Kinase and NPACT. To determine compound activity in the qHTS assay, the concentration-response data for each sample was plotted and modeled by a four-parameter logistic fit yielding IC50 and efficacy (maximal response) values. The area under the curve (AUC) of the dose-response curve ensures both efficacy (magnitude of cell killing) and potency (concentration that elicits cell killing) are accounted for in the analysis of activity.
# 1. Tobie D Lee, Olivia W Lee, Kyle R Brimacombe, Lu Chen, Rajarshi Guha, Sabrina Lusvarghi, Bethilehem G Tebase, Carleen Klumpp-Thomas, Robert W Robey, Suresh V Ambudkar, Min Shen, Michael M Gottesman, Matthew D Hall. A High-Throughput Screen of a Library of Therapeutics Identifies Cytotoxic Substrates of P-glycoprotein. Mol Pharmacol. 2019, Nov;96(5):629-640.
# Potency is read from the fitted curve at half-maximal effect.
row,SMILES,Potency
1,CC(C)[C@H](C(=O)Nc1ccc(C(=O)NO)cc1)c1ccccc1,inactive
2,CC(C)(C)OC(=O)Nc1ccc(-c2cc(C(=O)NCCCCCCC(=O)NO)no2)cc1,1.32 µM (active)
3,CC(C)(C)c1cc(C(C)(C)C)c(NC(=O)c2c[nH]c3ccccc3c2=O)cc1O,16.6 µM (active)
4,Nc1cccc(-c2cc3c(Oc4cccc(O)c4)ncnc3[nH]2)c1,1.15 µM (active) and 833 nM (active)
5,CC(O)C1C(=O)N2C(C(=O)O)=C(SC3CNC(C(=O)N(C)C)C3)C(C)C12 (stereo not given),inactive
6,O=C(O)C1(Cc2cccc(Nc3nccs3)n2)CCC(Oc2cccc(Cl)c2F)CC1 (stereo not given),2.58 µM (active) and 3.72 µM (active)
7,CCn1cc(-c2ccnc3[nH]c(-c4cccc(CN(C)C)c4)cc23)c(-c2ccc(NC(=O)N(C)C)cc2)n1,36.6 nM (active) and 37.2 nM (active)
8,CC(C)Nc1cc(C(F)(F)F)cc2nc(NC(=O)c3cccnc3)nn12,inactive
9,COC(=O)Nc1ccc(-c2nc(N3CCOCC3)c3cnn(C4CCN(Cc5cccnc5)CC4)c3n2)cc1,0.662 µM (active)
10,Cc1nc2ccc(CN(C)c3ccc(C(=O)N[C@@H](CCC(=O)O)C(=O)O)s3)cc2c(=O)[nH]1,59.6 nM (active) and 23.5 nM (active)
11,Cn1cncc1[C@@](N)(c1ccc(Cl)cc1)c1ccc2c(c1)c(-c1cccc(Cl)c1)cc(=O)n2C,inactive
12,Cc1cn2c(-c3cn[nH]c3)cnc2c(Nc2ccc(C(=O)N3CCNCC3)cc2F)n1,12.9 µM (active)
13,Cc1cc(C(=O)N2CCN(c3cccc(Cl)c3)CC2)n(-c2ccccc2)n1,1.32 µM (active)
14,COc1cc2c(Oc3ccc(NC(=O)C4(C(=O)Nc5ccc(F)cc5)CC4)cc3F)ccnc2cc1OCCCN1CCOCC1,365 nM (active) and 833 nM (active)
15,O=C(NCCCNc1nc(Nc2cccc(NC(=O)N3CCCC3)c2)ncc1I)c1cccs1,5.8 µM (active)
16,CC[C@@H]1C(=O)N(C)c2cnc(Nc3ccc(C(=O)NC4CCC(N5CCN(CC6CC6)CC5)CC4)cc3OC)nc2N1C(C)C (stereo not given in full),36.5 nM (active) and 41.1 nM (active) and 37.2 nM (active)
17,Cc1[nH]nc2ccc(-c3cncc(OC[C@@H](N)Cc4ccccc4)c3)cc12,326 nM (active) and 186 nM (active)
18,Cc1ccc2nc(NC(=O)CSc3nc4c(c(=O)n3-c3ccccc3)SCC4)sc2c1,inactive
19,COc1cc(-c2nn(C3CCC(N4CCN(C(C)=O)CC4)CC3)c3ncnc(N)c23)ccc1NC(=O)c1cc2ccccc2n1C (stereo not given),258 nM (active) and 1.05 µM (active)
20,c1nc2nc(Nc3ccc(N4CCOCC4)cc3)nc(NC3CCCCC3)c2[nH]1,563 nM (active) and 525 nM (active)

row,SMILES,Potency
1,O=C1CCC[C@@H]2[C@H]3CCC[N+]4([O-])CCC[C@@H](CN12)[C@@H]34 (stereo not given in full),inactive
2,CNC(=O)c1ccccc1Nc1nc(Nc2ccc(N3CCOCC3)cc2OC)ncc1Cl,649 nM (active) and 1.05 µM (active)
3,COc1cc2c(Oc3ccc(-c4cnc(Nc5ccc(F)cc5)n(C)c4=O)cc3F)ccnc2cc1OCCCN1CCOCC1,4.59 µM (active) and 2.09 µM (active)
4,COc1c(OCCCN2CCOCC2)ccc2c3n(c(=NC(=O)c4cnc(N)nc4)nc12)CCN3,8.4 nM (active) and 60.5 nM (active)
5,C[C@@H](Oc1cc(-c2cnn(C3CCNCC3)c2)cnc1N)c1c(Cl)ccc(F)c1Cl,1.15 µM (active) and 1.29 µM (active) and 1.05 µM (active)
6,Cc1cc(N2CCOCC2)cc2[nH]c(-c3c(NC[C@@H](O)c4cccc(Cl)c4)cc[nH]c3=O)nc12,2.35 µM (active)
7,COc1cccc2nc(-c3cccs3)nc(NN3C(=O)C=C(C)C3=O)c12,0.263 µM (active)
8,NC(=O)c1cccc2cn(-c3ccc([C@@H]4CCCNC4)cc3)nc12,2.9 µM (active) and 2.35 µM (active)
9,COc1ccc2c(c1)CC[C@@H](CN(C)CC(=O)O)[C@H]2c1ccccc1,inactive
10,C1Cc2[nH]nc(-c3nn[nH]n3)c2C1,inactive
11,CNC(=O)c1c(F)cccc1Nc1nc(Nc2cc3c(cc2OC)CCN3C(=O)CN(C)C)nc2[nH]ccc12,3.25 µM (active) and 5.9 µM (active)
12,O=c1[nH]nc(Sc2ncc([N+](=O)[O-])s2)n1-c1ccc2c(c1)OCCO2,7.42 µM (active)
13,Cc1ccc(NC(=O)C2(c3ccc4c(c3)OC(F)(F)O4)CC2)nc1-c1cccc(C(=O)O)c1,inactive
14,CC(=O)OCC(=O)[C@@]1(O)[C@H](C)C[C@H]2[C@@H]3C=C(C)C4=Cc5c(cnn5-c5ccccc5)C[C@]4(C)[C@@H]3[C@@H](O)C[C@@]21C,0.0132 µM (active)
15,CN(C)CC(C)(C)CNc1nn2c(-c3ccccc3)nnc2cc1C1CCC1,inactive
16,CC[C@@H]1C(=O)N(C)c2cnc(Nc3ccc(C(=O)NC4CCN(C)CC4)cc3OC)nc2N1C1CCCC1,0.0372 µM (active)
17,C[C@@H](Oc1cc(-n2cnc3ccc(CN4CCN(C)CC4)cc32)sc1C(N)=O)c1ccccc1C(F)(F)F,0.0417 µM (active)
18,CNC(=O)CN1CCC(Oc2cc3c(Nc4cccc(Cl)c4F)ncnc3cc2OC)CC1,18.6 µM (active)
19,COc1cccc2c(NCc3ccccc3)nc(-n3c(N)nc4ccccc43)nc12,8.33 µM (active)
20,CNC(=O)c1ccc(N2C(=S)N(c3cnc(C#N)c(C(F)(F)F)c3)C(=O)C23CCC3)cc1F,inactive
